From PubChem BioAssay AID493131 (Broad Institute, 2011)
Hit rate of the full screen: of about 340,000 compounds, about 3,300 (0.97%) were called active. This is one part of a sample in which actives are shown more often than they occur. Values without a mark were called inactive.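 How the source made its calls: active means mean activation above about 17%, with every replicate also reaching it (limit read from the data, passing the limit was not always enough); inconclusive means only one of the two conditions met; inactive means the rest.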

These compounds were tested against Protein FosB (Mus musculus) (UniProt P13346) (assay: enhancers of mouse delta FosB DNA binding – biochemical, fluorescence polarization, TAMRA-CDK5 oligo, single point, primary screen (AID 493131;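 further: fluorescence polarization rise as delta FosB binds a TAMRA Cdk5 AP-1 oligo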)). Details: purified delta FosB, at 25 µM, stronger effect = higher value.
Chain of Protein FosB (Mus musculus) (P13346 whole entry, looked up): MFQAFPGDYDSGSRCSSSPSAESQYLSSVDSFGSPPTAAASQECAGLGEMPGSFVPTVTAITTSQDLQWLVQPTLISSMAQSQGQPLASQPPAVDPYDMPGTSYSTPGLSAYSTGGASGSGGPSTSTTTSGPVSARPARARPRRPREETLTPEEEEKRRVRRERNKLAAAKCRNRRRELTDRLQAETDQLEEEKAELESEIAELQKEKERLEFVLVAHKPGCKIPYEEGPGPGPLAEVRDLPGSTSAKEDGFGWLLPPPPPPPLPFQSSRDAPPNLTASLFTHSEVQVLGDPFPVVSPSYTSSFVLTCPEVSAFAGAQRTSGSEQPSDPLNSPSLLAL

Structure (SMILES) | activation
O=C(c1ccccc1)C(O)(CN1CCCCC1)c1ccccc1 (stereo not given) | -1.99%
C[C@@]1([C@@H](NP(=O)(c2ccccc2)c2ccccc2)c2ccccc2)C[C@H]1CCO | 0.415%
Cc1ccc(CN2CCCC(C(=O)c3ccc4c(c3)OCO4)C2)cc1C (stereo not given) | -3%
COC(=O)C1=C(c2cccc(OCc3ccccc3)c2)C[C@@H]2CC[C@H]1N2C(=O)NNCc1ccccc1 | -6.41%
CCN1CCN(c2nc3c(c(=O)[nH]2)CCC3)CC1 | -2.7%
CC1([N+](=O)[O-])COP(=O)(Nc2ccc(F)cc2)OC1 (stereo not given) | 2.39%
O=c1[nH]c(CN2CC=C(c3ccccc3)CC2)nc2scc(-c3cccs3)c12 | 35.5% (active)
OC(Cn1c2ccccc2c2ccccc21)C[n+]1ccccc1 (stereo not given) | 20.4% (active)
C=CCN1C(=O)C2(C(C(=O)OCC)=C(N)Oc3c2c(=O)oc2ccccc32)c2ccccc21 (stereo not given) | -8.76%
N#Cc1ccc(Cn2cc(C(=O)c3ccco3)c3ccccc32)cc1 | -7.9%
